Shown are actives, neighbours in structure and some others; about 2.9% of the full set was active somewhere.
MITF act: MITF TRPM1 promoter activation in melanoma cells | actives 0.75% (n = 300,000) | AID 588334 | activation, % at 12.5 µM | SK-MEL-5 TRPM1-promoter luciferase, 24 h; % of positive control, neutral wells = 0;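 active = mean activation of at least 80% with every replicate also reaching 80%; inconclusive = mean reaches 80% but some replicate falls short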;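 also: 0% = neutral control wells and 100% = parthenolide positive control wells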
Glyco luc inh: N-linked glycosylation inhibition; D54 ERlucT glycosylation luciferase reporter, 24 h; percent of 100 nM tunicamycin response; reporter increase, % at 12.5 µM; actives 0.23% (n = 360,000); AID 588692;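 active = mean luciferase reporter signal, scaled so untreated is 0 and the glycosylation-blocking control 100, at or above a set limit in every replicate; inconclusive = mean reaches the limit but not every replicate does; inactive = mean below the limit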;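 also: luciferase carries N-glycosylation sites so blocking glycosylation raises the light; 0% = median of neutral control wells and 100% = median of 100 nM tunicamycin wells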
Vif imaging: HIV Vif inhibition; HEK293T cells, Vif self-association by quenched fluorescence, imaging, 24 h; actives 0.35% (n = 340,000); inhibition, % at 7.49 µM; in the data active = inhibition above about 50%, passing the limit was not always enough; inconclusive = no clear call, values can overlap the other calls; inactive = below about 31%
Wnt act: activates Wnt/beta-catenin signaling in a reporter cell assay | activator, plate reader | activation, % at 9.35 µM | actives 1.2% (n = 300,000); in the data active = activation above about 30%, passing the limit was not always enough; inconclusive = no clear call, values can overlap the other calls;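 also: 0% = neutral control wells and 100% = positive control wells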
esBAF inh: SWI/SNF esBAF complex inhibition. mouse ES cells, Bmi1-luciferase knock-in reporter, 24 h; 100% = twice the neutral-well signal. reporter increase, % at 12.5 µM. actives 2% (n = 350,000). AID 602393; in the data active = activation above about 40%; inconclusive = no clear call, values can overlap the other calls;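 also: 0% = median of the plate's neutral control wells and 100% = double that signal; a rise in the Bmi1 reporter signal indicates esBAF inhibition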
PvdQ inh: blocks Pseudomonas aeruginosa PvdQ acylase activity; purified PvdQ acylase, fluorescence plate reader; inhibition, % at 10 µM; actives 0.063% (n = 340,000); in the data active = inhibition above about 30%, passing the limit was not always enough; inconclusive = no clear call, values can overlap the other calls;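 also: 0% = vehicle neutral wells and 100% = reference inhibitor wells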
Active calls of the source: *; ? = inconclusive; · = no result given.

SMILES | MITF act | Glyco luc inh | Vif imaging | Wnt act | esBAF inh | PvdQ inh
O=C(C[C@H]1C[C@@H]2c3cc(NC(=O)NC4CCCC4)ccc3O[C@@H]2[C@@H](CO)O1)NCc1ccccc1F | · | · | · | · | 2 | ·
COc1ccc(C)cc1C1=Nc2ccccc2C1(C)C | 8 | 1 | -16 | · | · | 1
Cc1cc(N=Nc2c(O)c3ccccc3[nH]c2=O)ccc1N=Nc1ccc(C(=O)N(C)C)cc1 | 9 | 3 | 187 | 3 | 1 | -17
COc1ccc(NC(=O)Nc2cccc3c2O[C@@H](CN(C)Cc2ccc(C(F)(F)F)cc2)[C@@H](C)CN([C@@H](C)CO)C3=O)cc1 | · | · | · | · | 0 | ·
c1ccc(-c2nccc(-c3ccc4c(c3)OCO4)n2)cc1 | 17 | 0 | 8 | 9 | 51* | -15
CC(C)(C)c1csc(NC(=O)C2=COCCO2)n1 | 77 | -3 | 0 | 53* | · | -2
COc1ccccc1Oc1ccc(N/C=C/C(=O)c2ccco2)cc1 | 59 | -3 | 17 | 16 | 87* | -9
COc1ccc(S(=O)(=O)Nc2ccc3c(c2)C(=O)N([C@H](C)CO)C[C@@H](C)[C@H](CN(C)C(=O)C2CCCCC2)OCCCC[C@@H](C)O3)cc1 | · | · | · | · | 8 | ·
CCC1CCCCN1C(=O)COC(=O)c1n[nH]c2ccccc12 (stereo unspecified) | 10 | 2 | -9 | -2 | 7 | -16
Cc1ccc(C(=O)Cn2nnc(-c3cccs3)n2)cc1 | 43 | 0 | -12 | 40* | 20 | 0
Cc1ccc(NC(=O)C2=NNC(=O)CC2)cc1F | 40 | 1 | -4 | 34* | · | -6
Cc1ccc(C)c(OCc2cc(C(=O)N3CC[C@H](O)C3)no2)c1 | 132* | -1 | -4 | 37* | 47* | -6
COc1ccc(/C=N/NC(=O)c2ccccc2OCc2ccccc2)c(OC)c1 | 1 | 19 | -3 | -2 | -5 | -12
COc1ccc(C(=O)NCCn2ccc3ccccc32)cc1 | 98* | -5 | · | · | 44* | -12
COc1ccccc1C#Cc1ccc2c(c1)[C@H]1[C@H](CCN1C(=O)c1ccc(F)cc1)[C@H](CO)N2 | · | · | · | · | 6 | ·
CSC1=N/C(=C\c2ccc(Cl)cc2)C(=O)N1N(C)C | · | -3 | 5 | 3 | · | -11
CC(C)CC#Cc1ccc2c(c1)O[C@@H](CN(C)S(C)(=O)=O)[C@H](C)CN([C@@H](C)CO)S2(=O)=O | · | · | · | · | -1 | ·
C=CCNC(=O)/C=C/c1cccs1 | 2 | 3 | 2 | -2 | 6 | 3
C[C@H]1CN([C@@H](C)CO)C(=O)c2cc(NS(=O)(=O)c3cn(C)cn3)ccc2O[C@@H]1CN(C)C | · | · | · | · | 1 | ·
Clc1ccccc1OCCCCN1CCCCC1 | 11 | 2 | -4 | -1 | -4 | 8
O=C(Nc1ccccc1F)c1ccc2sc([C@@H]3O[C@H](CO)[C@H](O)[C@H](O)[C@H]3O)nc2c1 | · | -2 | -1 | 18 | 28 | ·
C[C@@H]1CN([C@H](C)CO)C(=O)Cc2cc(NC(=O)Cc3ccccc3)ccc2O[C@H]1CN(C)C | · | · | · | · | -4 | ·
C=CCN(C(=O)c1oc2c(Cl)cc(C)cc2c1C)C1CCS(=O)(=O)C1 (stereo unspecified) | 111* | 1 | -7 | 29 | 64* | -3
O=C(/C=C/c1ccccc1)c1ccc2c3c(cccc13)CC2 | 38 | 47* | · | 17 | · | 19
Cc1ccc(/C=C(\C#N)c2nc3ccccc3[nH]2)s1 | 50 | -2 | -1 | · | 98* | -1
SMILES | MITF act | Glyco luc inh | Vif imaging | Wnt act | esBAF inh | PvdQ inh
C/C(=N\NC(=O)c1ccccc1)c1ccccc1F | 47 | 4 | 8 | 57* | 20 | -1
CCOc1ccc(S(=O)(=O)Nc2nc3ccccc3nc2-n2ccc(=NC(=O)c3cccs3)cc2)cc1 | 17 | -2 | 21 | -9 | 5 | 3
COc1ccccc1Nc1nc(-c2cccnc2)cs1 | 65 | 4 | -3 | 14 | 44* | -1
Cn1ncc([N+](=O)[O-])c1C(=O)Nc1ccc(-c2nc3ccccc3[nH]2)cc1 | 49 | 2 | 6 | · | 56* | -4
COc1ccc(Cc2c(-c3ccccc3)nc3ccc(Br)cn23)c(C)c1 | · | 3 | 12 | 23 | 61* | ·
Cc1cc(N2CCOCC2)ccc1/C=C1\SC(=O)N(C(C)C)C1=O | 59 | -4 | · | -4 | 2 | -6
Cc1ccc(OCCCn2c(=O)sc3ccccc32)cc1 | 31 | 0 | 5 | · | 15 | 5
CCOCC(=O)N1CCN(Cc2ccc3c(c2)OCO3)CC1 | 0 | 0 | -2 | 31* | 0 | -5
CCC(C)N1C(=O)S/C(=C/c2ccc(N3CCOCC3)cc2C)C1=O (stereo unspecified) | 91* | 0 | 0 | 1 | · | -10
Cc1cc(NC(=O)CSc2nc3ccccc3cc2C#N)no1 | 60 | 0 | -12 | 9 | 34 | -10
COc1ccc(/C(N)=N/OC(=O)c2cccc([N+](=O)[O-])c2)cc1 | 25 | 3 | ? | · | 64* | -13
Cc1ccc(Cc2c(-c3ccc(Br)cc3)nc3ccc(Br)cn23)cc1 | · | 2 | -8 | 6 | 66* | ·
CN(C)CC(=O)Nc1ccc2c(c1)[C@H]1C[C@@H](CC(=O)NCc3cccc(F)c3)O[C@H](CO)[C@H]1O2 | · | · | · | · | -1 | ·
C=CCn1c(C)csc1=Nc1ccc(C(C)=O)cc1 | 37 | -1 | 1 | 4 | · | -2
O=C(NNC(=O)C12CC3CC(CC(C3)C1)C2)c1cccc(O)c1 | -6 | -2 | 8 | 0 | 14 | -7
O=C(Nc1ccc(N2CCN(C(=O)c3cccs3)CC2)cc1)c1ccccc1F | 4 | -5 | 10 | -3 | -1 | 4
C[C@@H]1CCCCO[C@H](CN(C)C(=O)CCC(F)(F)F)[C@H](C)CN([C@@H](C)CO)C(=O)c2cc(NC(=O)NC3CCCCC3)ccc2O1 | · | · | · | · | -6 | ·
O=C(Nc1ccc(N2CCCCC2)c(Cl)c1)c1cccnc1 | 69 | -10 | · | 13 | 49* | 6
CC(=O)Nc1ccc2nc(NC(=O)c3cccs3)sc2c1 | 36 | -10 | -13 | 0 | -34 | -14
CCCCCC(=O)N/N=C/c1ccc(N(C)C)cc1 | 60 | 2 | 1 | 12 | 51* | -7
COc1cc(N2Cc3ccccc3C2)ccc1C=O | · | -11 | -10 | 7 | 51* | 4
C[C@H](CO)N1C[C@H](C)[C@H](CN(C)C(=O)C2CC2)Oc2ncc(-c3ccc(C(=O)N(C)C)cc3)cc2C1=O | · | · | · | · | 1 | ·
Cc1nc2ccc(S(=O)(=O)Nc3cccc(-c4nc5cccnc5s4)c3C)cc2s1 | -5 | 0 | -11 | -6 | -9 | 2
Clc1cccc(-c2cc3nc4c(c(NCc5ccco5)n3n2)CCCC4)c1 | 53 | -10 | -5 | · | 44* | -7
